Here are results for 39 compounds from PubChem BioAssay (Tox21).

“And” between values parts separate entries of the source, which are not always exact repeats. Equal entries are not always repeated. Records with an inconclusive call do not appear. Some compounds were tested as several samples or in several runs, with calls that do not always agree. The source made the active and inactive calls. Calls come from the whole dose curve; as a rule, active = well fitted curve in the direction sought with a large enough effect in the repeat runs; inconclusive = weak or mixed curves; inactive = no such curve, though single readings can be large; an effect the other way counts as inactive or inconclusive.
% is set by controls: 0 for no effect and ±100 for the full control effect; potency is the fitted concentration of half-maximal effect.

One assay can be described thus: qHTS assay to identify small molecule antagonists of the retinoid acid receptor (RAR) signaling pathway - cell viability counter screen (AID 1159551). Note: nearly all actives have a fitted effect of over 35% in size. The note with it: C3RL4 cells viability, ATP luminescence (CellTiter-Glo), 6 h; series mostly up to 92.4 µM; activity change, negative = cytotoxicity: at the top concentration. In short, it runs like this: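 Luminescent ATP quantitation (CellTiter-Glo) gave cell viability in C3RL4 cells exposed to test chemicals for 6 h at 37 C alongside 1 uM final retinol.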
As for `Oc1ccc([C@H]2CNCc3c2ccc(O)c3O)cc1O`, the “activity change, negative = cytotoxicity” value is -7.19% [at 42.5 µM] (inactive).

Take `[Cl][Hg][c]1ccccc1`: the Potency is 17.2 µM (active). `O=C(N[C@H]1N=C(c2ccccc2F)c2cccc3c2N(CC3)C1=O)c1cc2ccccc2[nH]1`: the “activity change, negative = cytotoxicity” value is 0.271% [at 42.5 µM] (inactive). Same read-out and setting: to `CC1(C)C(C=C(Cl)Cl)C1C(=O)OC(C#N)c1ccc(F)c(Oc2ccccc2)c1` (configuration not stated) belongs -1.48% (inactive); to `COC(=O)c1ccccc1S(=O)(=O)NC(=O)Nc1nc(C)nc(OC)n1`, 1.72% (inactive); to `O=Cc1ccccc1`, -0.0645% (inactive). With `CC(C)c1c(CN(C)C(C)Cc2ccccc2)n(C)n(-c2ccccc2)c1=O` (configuration not stated), the “activity change, negative = cytotoxicity” value is 0.636% [at 42.5 µM] (inactive). With `O=C(Nc1ccc(F)cc1F)c1cccnc1Oc1cccc(C(F)(F)F)c1`, the “activity change, negative = cytotoxicity” value is -1.09% (inactive). Regarding `O=C(N[C@@H]1N=C(c2ccccc2F)c2cccc3c2N(CC3)C1=O)c1cc2ccccc2[nH]1`, the “activity change, negative = cytotoxicity” value is -0.726% [at 42.5 µM] (inactive). For `O=C1C2(Cl)C3(Cl)C4(Cl)C(Cl)(Cl)C5(Cl)C3(Cl)C1(Cl)C5(Cl)C24Cl` (configuration not stated), the Potency is 47.8 µM (active). Regarding `Nc1ccccc1-c1ccccc1`, the “activity change, negative = cytotoxicity” value is -1.28% (inactive). Same read-out and setting: to `CN1[C@@H]2CC[C@H]1CC(O)C2` (some centres not stated) belongs 2.37% (inactive); to `C[C@]12C/C(=C/O)C(=O)C[C@@H]1CC[C@@H]1[C@@H]2CC[C@@]2(C)[C@H]1CC[C@]2(C)O`, -0.0826% [at 42.5 µM] (inactive); to `Nc1nc(N)c(N)c(N)n1`, 0.42% (inactive). In the case of `C=CC(=O)[O][Sn]([CH2]CCC)([CH2]CCC)[CH2]CCC`, the Potency is 6.11 µM (active).

For `c1ccc2c(c1)cc1ccc3cccc4ccc2c1c34`, the “activity change, negative = cytotoxicity” value was -0.99% (inactive). For `FC(F)C(F)(F)OCC(Cn1cncn1)c1ccc(Cl)cc1Cl` (configuration not stated), the “activity change, negative = cytotoxicity” value was -5.98% (inactive).

With `ClC(Cl)C(Cl)(Cl)Cl`, the “activity change, negative = cytotoxicity” value was -1.17% (inactive). Same read-out and setting: next, `Brc1cccc(-c2ccccc2)c1`: -4.91% (inactive); `O=[N+]([O-])c1ccc(Cl)c(Cl)c1Cl`: -2.18% (inactive).

A short description of the next assay: qHTS assay to identify small molecule antagonists of the retinoic acid receptor (RAR) signaling pathway (AID 1159552; note: nearly all actives have a fitted effect of over 50% in size). As to conditions: C3RL4 RARE luciferase reporter, retinol-stimulated, 6 h; series mostly up to 92.4 µM; activity, negative = inhibition: at the top concentration. Put shortly:
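Overnight-plated C3RL4 reporter cells get compound, then retinol to 1 uM final; plates sit 6 hr at 37 C, 5% CO2. A luciferase reagent is added and light output recorded after 30 min at room temperature.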
On the technique in general: qHTS replaces the single test concentration by a dilution series.
For the compound `CC#C[C@]1(O)CC[C@H]2[C@@H]3C[C@H](C)C4=CC(=O)CC[C@]4(C)[C@H]3CC[C@@]21C`, the Potency is 13.3 µM (active).

For the compound `CN`, the “activity, negative = inhibition” value was 19.6% (inactive). The same measure, in the same setting: to `BrCCCBr` belongs -3.55% (inactive); to `CC(C)C(Nc1ccc(C(F)(F)F)cc1Cl)C(=O)OC(C#N)c1cccc(Oc2ccccc2)c1` (configuration not stated), 89.3% (inactive). On the same count and under the same terms, next, `CN1C2CCC(C)(C)C1CC(OC(=O)C(O)(c1cccs1)c1cccs1)C2` (configuration not stated): -19.9% [at 42.5 µM] (inactive). Still for that read-out and setting: to `C[C@]12CC[C@H]3[C@@H](CCC4=CC(=O)CC[C@@H]43)[C@@H]1CC[C@@H]2OC(=O)CCc1ccco1` belongs -14.8% [at 42.5 µM] (inactive); to `[O]=[Cr][O][Cr]=[O]`, 0.129% (inactive); to `Oc1cccc(Cl)c1Cl`, -1.75% (inactive). As for `CNC(=O)CSP(=O)(OC)OC`, the “activity, negative = inhibition” value was -3.04% (inactive). On to `CCNS(=O)(=O)C(F)(F)C(F)(F)C(F)(F)C(F)(F)C(F)(F)C(F)(F)C(F)(F)C(F)(F)F`, for which the “activity, negative = inhibition” value is 59.2% (inactive). Take `CN1C(=O)[C@@H](NC(=O)c2cc3ccccc3[nH]2)N=C(c2ccccc2)c2ccccc21`: the “activity, negative = inhibition” value is -7.04% [at 42.5 µM] (inactive).

In the case of `ClSC(Cl)(Cl)Cl`, the “activity, negative = inhibition” value is 2.86% (inactive). Regarding `CCCCCCCCCCCCCCn1cc[n+](C)c1`, the Potency is 13.7 µM (active) and 24.1 µM (active) and inactive. In the case of `COc1ccc2c3c1O[C@H]1[C@H](O)CC[C@H]4[C@@H](C2)N(C)CC[C@@]341`, the “activity, negative = inhibition” value is 11% (inactive). On the same count and under the same terms, next, `CC(Cl)CCl` (configuration not stated): 40.9% (inactive). On the same count and under the same terms, to `Cc1ccn2nc(S(=O)(=O)Nc3c(F)cccc3F)nc2n1` belongs 14% (inactive). Still for that read-out and setting: to `C[C@H]1[C@H](c2ccc(Cl)cc2)SC(=O)N1C(=O)NC1CCCCC1` belongs -4.9% (inactive). Turning to `Oc1ccc2[nH]cc(CCCCN3CC=C(c4ccccc4)CC3)c2c1`, the “activity, negative = inhibition” value is -6.52% [at 42.5 µM] (inactive). `CC(C)=CCN1CC[C@@]2(C)c3cc(O)ccc3C[C@@H]1[C@@H]2C`: the “activity, negative = inhibition” value is 3.02% (inactive). Same read-out and setting: next, `Oc1ccc([C@H]2CNCc3c2ccc(O)c3O)cc1O`: 82.3% [at 42.5 µM] (inactive). As to `[Cl][Hg][c]1ccccc1`, the Potency is 1.09 µM (active). Regarding `O=C(N[C@H]1N=C(c2ccccc2F)c2cccc3c2N(CC3)C1=O)c1cc2ccccc2[nH]1`, the “activity, negative = inhibition” value was 4.89% [at 42.5 µM] (inactive). Turning to `CC1(C)C(C=C(Cl)Cl)C1C(=O)OC(C#N)c1ccc(F)c(Oc2ccccc2)c1` (configuration not stated), the “activity, negative = inhibition” value is -20.5% (inactive).

Take `COC(=O)c1ccccc1S(=O)(=O)NC(=O)Nc1nc(C)nc(OC)n1`: the “activity, negative = inhibition” value was 72.4% (inactive). The same measure, in the same setting: next, `O=Cc1ccccc1`: -1.68% (inactive).

Turning to `CC(C)c1c(CN(C)C(C)Cc2ccccc2)n(C)n(-c2ccccc2)c1=O` (configuration not stated), the “activity, negative = inhibition” value was 0.602% [at 42.5 µM] (inactive).

Turning to `O=C(Nc1ccc(F)cc1F)c1cccnc1Oc1cccc(C(F)(F)F)c1`, the “activity, negative = inhibition” value is -0.396% (inactive).

With `O=C(N[C@@H]1N=C(c2ccccc2F)c2cccc3c2N(CC3)C1=O)c1cc2ccccc2[nH]1`, the “activity, negative = inhibition” value was -16.9% [at 42.5 µM] (inactive).

Turning to `O=C1C2(Cl)C3(Cl)C4(Cl)C(Cl)(Cl)C5(Cl)C3(Cl)C1(Cl)C5(Cl)C24Cl` (configuration not stated), the Potency is 21.3 µM (active) and 29.3 µM (active). As for `Nc1ccccc1-c1ccccc1`, the “activity, negative = inhibition” value was 47.8% (inactive). On the same count and under the same terms, next, `CN1[C@@H]2CC[C@H]1CC(O)C2` (some centres not stated): -5.75% (inactive). For the compound `C[C@]12C/C(=C/O)C(=O)C[C@@H]1CC[C@@H]1[C@@H]2CC[C@@]2(C)[C@H]1CC[C@]2(C)O`, the Potency was 24.6 µM (active) and 26.6 µM (active).
